# Reference: PubChem BioAssay
# Assay: modulators of HCV replicon luciferase signal, primary screen, HCV replication inhibitor project, Huh7 cells, luciferase reporter (AID 1109);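 note: huh7 hepatoma cells harbouring a luciferase neomycin HCV replicon reporter; luciferase luminescence as measure of HCV replicon replication; test concentration not given here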
# Settings: 48 h, higher = more signal
row,SMILES,z-score
1,CC[C@H]1C2=C3C(CC[C@H]4C(OCc5ccc(F)cc5C(F)(F)F)OC[C@](C)([C@@H]34)N(C(=O)OC(C)(C)C)C2)C(COC(C)=O)C1COC(C)=O (stereo not given in full),-0.567
2,[N-]=[N+]=NCc1ccccc1[C@H]1OC(c2ccc(OCCCO)cc2)=N[C@@]1(CCS(=O)(=O)c1ccccc1)C(=O)NCCN1CCOCC1,-0.233
3,C=C(CCCC)/C(=C/C[C@@H](OC(C)=O)c1ccc(OCCO)cc1)c1cc(C(=O)OC)ccc1OC,-2.31
4,O=C1C2C=CC(C(O)c3ccccn3)N(Nc3ccc([N+](=O)[O-])cc3)C2C(=O)N1c1ccccc1 (stereo not given),-0.35
5,CCN1C(=O)C2CC(=O)C3C(CN(S(=O)(=O)c4ccc(C)cc4)C3c3ccc(C)cc3)C2C1=O (stereo not given),-2.44
6,COC(=O)C1=CC(CCCO)=CC(c2ccc(CN3CCCC3)cc2)N(C)C=C1C(=O)OC (stereo not given),-0.979
7,CCOC(=O)C[C@H]1[C@H](OC(=O)c2cc3ccccc3oc2=O)[C@@H](NC(=O)c2ccc(-c3ccccc3)cc2)c2cc(OCCCO)ccc2N1C(=O)Cc1ccc(OC)cc1,-0.971
8,C=CCNC(=O)[C@H]1[C@@H]2C(=O)O[C@@H](c3ccccc3)[C@@H](c3ccccc3)N2[C@@H](c2ccc(OCCO)cc2)[C@]12C(=O)N(C(=O)OCCOC)c1ccc(C#CCNC(N)=O)cc12,-0.197
9,O=C1C[C@@](C(=O)NCC(F)(F)F)(c2ccc([N+](=O)[O-])cc2)[C@@H](c2ccc(CO)cc2I)N1CC12CC3CC(CC(C3)C1)C2,-3.3
10,COc1cc2c(cc1O)C(C)N(Cc1sc3ccccc3c1Cl)CC2 (stereo not given),-0.728
